Assay results reported in the supplement of paper PMC10849652.
Of roughly 7,900 targets only a part is listed; those with a hit were picked by preference. About 0.6% of all pairs of compound and target were hits. A number with no mark means an inactive call.

Tests used:
Assay in all cases: log2 fold change, soluble protein after heating vs DMSO (PISA); higher = thermal stabilisation; K562 cells, 10 uM, 30 min; active = over 0.2 and 3.5 SD of the protein, either way, in both replicates (recomputed)
[1] = compound: COC1=CC=C(C=C1)CN2C=CC3=C2C=C(C=C3)C(=O)NO
How it was run: (§1)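 K562 cells (2×10^6 cells/mL) were treated with 10 μM compound for 30 min, and aliquots were heated for 3 min over 48°C-58°C. Pooled aliquots were extracted in PBS with 0.5% NP-40 at 4°C, and the supernatant after 21,000xg for 90 min was measured by TMTpro 16plex LC-MS/MS with channel sums equalised. Reported thermal stability, relative to control samples and from duplicates, is a log2 fold change.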

filanesib = compound: CON(C)C(=O)N1N=C(c2cc(F)ccc2F)S[C@@]1(CCCN)c1ccccc1 [filanesib]
How it was run: as §1

zotarolimus = compound: CO[C@H]1C[C@@H]2CC[C@@H](C)[C@@](O)(O2)C(=O)C(=O)N2CCCC[C@H]2C(=O)O[C@H]([C@H](C)C[C@@H]2CC[C@H](n3cnnn3)[C@H](OC)C2)CC(=O)[C@H](C)/C=C(\C)[C@@H](O)[C@@H](OC)C(=O)[C@H](C)C[C@H](C)/C=C/C=C/C=C/1C [zotarolimus]
How it was run: as §1

pictilisib = compound: CS(=O)(=O)N1CCN(Cc2cc3nc(-c4cccc5[nH]ncc45)nc(N4CCOCC4)c3s2)CC1 [pictilisib]
How it was run: as §1

[2] = compound: CS(=O)(=O)c1ccc(-c2cnc(N)c(C(=O)Nc3ccccc3)n2)cc1
How it was run: as §1

crizotinib = compound: C[C@@H](Oc1cc(-c2cnn(C3CCNCC3)c2)cnc1N)c1c(Cl)ccc(F)c1Cl [crizotinib]
How it was run: as §1

[3] = compound: C[C@H](C1=CC=C(C=C1)C(=O)NC2=C3C=CNC3=NC=C2)N
How it was run: as §1

duvelisib = compound: C[C@H](Nc1ncnc2nc[nH]c12)c1cc2cccc(Cl)c2c(=O)n1-c1ccccc1 [duvelisib]
How it was run: as §1

gandotinib = compound: Cc1cc(Nc2cc(CN3CCOCC3)c3nc(C)c(Cc4ccc(Cl)cc4F)n3n2)n[nH]1 [gandotinib]
How it was run: as §1

tozasertib = compound: Cc1cc(Nc2cc(N3CCN(C)CC3)nc(Sc3ccc(NC(=O)C4CC4)cc3)n2)n[nH]1 [tozasertib]
How it was run: as §1

[4] = compound: Cc1cc(SCc2sc(-c3ccc(C(F)(F)F)cc3)nc2C)ccc1OCC(=O)O
How it was run: as §1

doramapimod = compound: Cc1ccc(-n2nc(C(C)(C)C)cc2NC(=O)Nc2ccc(OCCN3CCOCC3)c3ccccc23)cc1 [doramapimod]
How it was run: as §1

ispinesib = compound: Cc1ccc(C(=O)N(CCCN)[C@@H](c2nc3cc(Cl)ccc3c(=O)n2Cc2ccccc2)C(C)C)cc1 [ispinesib]
How it was run: as §1

idasanutlin = compound: COc1cc(C(=O)O)ccc1NC(=O)[C@@H]1N[C@@H](CC(C)(C)C)[C@](C#N)(c2ccc(Cl)cc2F)[C@H]1c1cccc(Cl)c1F [idasanutlin]
How it was run: as §1

alisertib = compound: COc1cc(Nc2ncc3c(n2)-c2ccc(Cl)cc2C(c2c(F)cccc2OC)=NC3)ccc1C(=O)O [alisertib]
How it was run: as §1

[5] = compound: COc1cc2nc(-c3cc(F)ccc3O)nc(N[C@@H]3CNC[C@H]3C(C)(C)O)c2cc1OC
How it was run: as §1

[6] = compound: COc1cccc2cc(-c3nc([C@H]4CC[C@H](C(=O)O)CC4)n4ncnc(N)c34)[nH]c12
How it was run: as §1

lapatinib = compound: CS(=O)(=O)CCNCc1ccc(-c2ccc3ncnc(Nc4ccc(OCc5cccc(F)c5)c(Cl)c4)c3c2)o1 [lapatinib]
How it was run: as §1

[7] = compound: C[C@@H]1COCCN1C2=NC(=NC(=C2)C3(CC3)S(=O)(=O)C)C4=C5C=CNC5=CC=C4
How it was run: as §1

gefitinib = compound: COc1cc2ncnc(Nc3ccc(F)c(Cl)c3)c2cc1OCCCN1CCOCC1 [gefitinib]
How it was run: as §1

Chain of UniProt P26641 (P26641 whole entry, looked up): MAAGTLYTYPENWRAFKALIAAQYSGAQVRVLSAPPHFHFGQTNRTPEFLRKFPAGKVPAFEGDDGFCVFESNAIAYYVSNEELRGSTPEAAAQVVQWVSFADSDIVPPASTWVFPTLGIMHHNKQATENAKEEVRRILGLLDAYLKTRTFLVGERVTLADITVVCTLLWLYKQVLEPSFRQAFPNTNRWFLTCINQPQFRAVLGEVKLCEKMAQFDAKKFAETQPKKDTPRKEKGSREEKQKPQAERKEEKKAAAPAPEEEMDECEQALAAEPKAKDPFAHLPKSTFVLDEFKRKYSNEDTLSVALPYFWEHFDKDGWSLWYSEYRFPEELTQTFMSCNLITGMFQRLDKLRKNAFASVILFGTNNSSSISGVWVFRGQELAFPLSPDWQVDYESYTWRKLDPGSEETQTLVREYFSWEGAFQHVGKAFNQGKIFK
Chain of UniProt Q96GQ7 (Q96GQ7 whole entry, looked up): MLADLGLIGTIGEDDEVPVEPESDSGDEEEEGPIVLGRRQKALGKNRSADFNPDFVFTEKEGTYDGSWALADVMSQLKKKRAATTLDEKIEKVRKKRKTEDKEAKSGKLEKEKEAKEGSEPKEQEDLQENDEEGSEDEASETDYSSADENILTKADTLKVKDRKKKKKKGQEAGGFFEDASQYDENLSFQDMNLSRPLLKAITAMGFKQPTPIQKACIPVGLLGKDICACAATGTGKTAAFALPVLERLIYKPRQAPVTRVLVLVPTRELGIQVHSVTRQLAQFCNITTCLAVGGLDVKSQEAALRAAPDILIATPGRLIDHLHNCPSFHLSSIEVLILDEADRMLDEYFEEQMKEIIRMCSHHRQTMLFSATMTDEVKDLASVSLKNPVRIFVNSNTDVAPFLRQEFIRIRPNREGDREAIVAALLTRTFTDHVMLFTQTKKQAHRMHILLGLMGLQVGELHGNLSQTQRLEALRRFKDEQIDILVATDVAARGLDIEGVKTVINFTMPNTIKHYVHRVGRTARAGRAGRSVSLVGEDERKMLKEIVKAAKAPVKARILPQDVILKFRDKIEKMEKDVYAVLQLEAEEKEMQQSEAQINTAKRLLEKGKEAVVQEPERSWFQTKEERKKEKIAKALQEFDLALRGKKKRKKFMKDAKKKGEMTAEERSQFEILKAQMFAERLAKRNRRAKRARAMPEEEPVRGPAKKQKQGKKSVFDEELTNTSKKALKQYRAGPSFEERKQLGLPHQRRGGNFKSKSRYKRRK
Chain of UniProt Q8NBI2 (Q8NBI2 whole entry, looked up): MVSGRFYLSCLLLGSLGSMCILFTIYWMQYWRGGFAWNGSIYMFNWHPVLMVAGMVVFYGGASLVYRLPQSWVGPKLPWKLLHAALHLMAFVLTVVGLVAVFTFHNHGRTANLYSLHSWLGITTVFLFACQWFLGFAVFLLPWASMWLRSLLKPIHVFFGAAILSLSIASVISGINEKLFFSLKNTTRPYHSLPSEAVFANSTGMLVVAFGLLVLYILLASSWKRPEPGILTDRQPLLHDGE
Chain of UniProt Q01780 (Q01780 whole entry, looked up): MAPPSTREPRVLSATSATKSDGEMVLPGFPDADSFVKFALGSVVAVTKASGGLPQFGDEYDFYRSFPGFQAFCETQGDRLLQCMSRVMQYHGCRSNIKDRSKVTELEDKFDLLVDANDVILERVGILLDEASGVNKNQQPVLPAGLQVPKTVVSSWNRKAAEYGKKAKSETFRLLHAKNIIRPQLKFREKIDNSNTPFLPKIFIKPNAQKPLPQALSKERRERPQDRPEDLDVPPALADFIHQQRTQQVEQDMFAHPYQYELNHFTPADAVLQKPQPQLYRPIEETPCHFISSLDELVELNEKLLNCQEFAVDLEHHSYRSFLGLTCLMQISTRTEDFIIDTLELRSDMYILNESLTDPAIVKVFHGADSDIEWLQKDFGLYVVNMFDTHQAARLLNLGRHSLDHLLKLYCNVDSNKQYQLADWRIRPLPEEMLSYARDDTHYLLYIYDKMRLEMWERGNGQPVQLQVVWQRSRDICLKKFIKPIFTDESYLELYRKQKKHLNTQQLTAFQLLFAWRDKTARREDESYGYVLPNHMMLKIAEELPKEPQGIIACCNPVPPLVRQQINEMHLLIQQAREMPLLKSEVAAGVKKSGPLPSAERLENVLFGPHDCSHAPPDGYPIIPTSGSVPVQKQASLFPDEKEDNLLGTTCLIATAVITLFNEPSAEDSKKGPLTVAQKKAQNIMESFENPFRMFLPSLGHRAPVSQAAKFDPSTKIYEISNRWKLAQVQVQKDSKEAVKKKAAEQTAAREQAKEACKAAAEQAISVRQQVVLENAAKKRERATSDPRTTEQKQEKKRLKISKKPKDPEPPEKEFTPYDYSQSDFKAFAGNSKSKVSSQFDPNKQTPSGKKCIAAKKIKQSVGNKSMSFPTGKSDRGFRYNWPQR
Chain of UniProt P25774 (P25774 whole entry, looked up): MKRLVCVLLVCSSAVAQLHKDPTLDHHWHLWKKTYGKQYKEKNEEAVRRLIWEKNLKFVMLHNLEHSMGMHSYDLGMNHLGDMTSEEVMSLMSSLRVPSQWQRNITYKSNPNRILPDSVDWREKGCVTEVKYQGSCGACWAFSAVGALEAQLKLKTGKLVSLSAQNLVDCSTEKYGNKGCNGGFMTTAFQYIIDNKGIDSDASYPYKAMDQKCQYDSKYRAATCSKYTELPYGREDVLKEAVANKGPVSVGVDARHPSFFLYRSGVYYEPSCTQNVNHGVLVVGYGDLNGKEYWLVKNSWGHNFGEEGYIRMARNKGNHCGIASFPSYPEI
Chain of UniProt P68104 (P68104 whole entry, looked up): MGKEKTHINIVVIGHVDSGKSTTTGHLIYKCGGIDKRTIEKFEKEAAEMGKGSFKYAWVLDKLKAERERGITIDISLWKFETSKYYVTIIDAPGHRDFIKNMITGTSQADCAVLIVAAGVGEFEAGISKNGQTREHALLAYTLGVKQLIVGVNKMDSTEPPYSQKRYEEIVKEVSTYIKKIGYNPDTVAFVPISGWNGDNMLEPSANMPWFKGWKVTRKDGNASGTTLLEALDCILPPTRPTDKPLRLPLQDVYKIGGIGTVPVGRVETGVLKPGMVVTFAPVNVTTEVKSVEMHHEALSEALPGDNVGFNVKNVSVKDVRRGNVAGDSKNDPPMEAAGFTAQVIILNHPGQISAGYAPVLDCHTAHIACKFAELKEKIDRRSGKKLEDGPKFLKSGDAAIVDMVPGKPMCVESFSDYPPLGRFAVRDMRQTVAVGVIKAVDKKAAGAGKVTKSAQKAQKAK
Chain of UniProt Q9UBQ6 (Q9UBQ6 whole entry, looked up): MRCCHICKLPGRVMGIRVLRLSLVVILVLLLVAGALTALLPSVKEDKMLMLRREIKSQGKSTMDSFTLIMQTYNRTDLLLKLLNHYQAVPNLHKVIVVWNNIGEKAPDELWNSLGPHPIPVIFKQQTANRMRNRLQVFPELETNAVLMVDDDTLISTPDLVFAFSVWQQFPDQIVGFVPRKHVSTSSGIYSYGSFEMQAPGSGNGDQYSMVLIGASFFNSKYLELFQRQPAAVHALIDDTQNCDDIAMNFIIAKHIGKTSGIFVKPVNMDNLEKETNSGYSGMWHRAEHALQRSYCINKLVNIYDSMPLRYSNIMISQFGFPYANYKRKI

Target	log2 fold change [1]	log2 fold change (filanesib)	log2 fold change (zotarolimus)	log2 fold change (pictilisib)	log2 fold change [2]	log2 fold change (crizotinib)	log2 fold change [3]	log2 fold change (duvelisib)	log2 fold change (gandotinib)	log2 fold change (tozasertib)	log2 fold change [4]	log2 fold change (doramapimod)	log2 fold change (ispinesib)	log2 fold change (idasanutlin)	log2 fold change (alisertib)	log2 fold change [5]	log2 fold change [6]	log2 fold change (lapatinib)	log2 fold change [7]	log2 fold change (gefitinib)
CTSS (UniProt P25774)	0.019	0.051	-0.081	-0.043	-0.007	0.063	0.059	0.01	0.018	-0.114	0.045	0.043	0.049	–	–	–	–	–	–	–
EXOSC10 (UniProt Q01780)	0.593	0.136	0.115	0.227	0.126	0.043	-0.015	0.09	0.527	-0.118	-0.138	0.097	-0.441	0.01	-0.002	0.387	0.1	-0.221	0.063	–
EEF1A1 (UniProt P68104)	0.081	-0.119	0.182	–	0.081	0.001	-0.474	-0.048	–	-0.139	-0.004	-0.062	0.115	-0.086	-0.347	-0.216	-0.034	0.1	-0.022	-0.029
EEF1G isoform 2 (UniProt P26641)	-0.017	0.012	0.027	-0.06	0.011	0.015	0.006	-0.011	-0.061	0.046	0.061	-0.013	0.061	-0.014	-0.046	-0.016	-0.083	0.041	-0.028	0.018
DNAH5 (UniProt Q8TE73)	-0.147	-0.061	0.024	-0.001	0.049	0.145	-0.076	0.117	0.013	0.082	-0.052	-0.031	0.057	–	0.011	-0.042	0.058	-0.484 (active)	-0.007	0.046
EXTL2 (UniProt Q9UBQ6)	0.051	-0.023	-0.147	-0.111	0.132	0.111	-0.227	-0.015	0.068	0.141	-0.046	-0.01	0.108	-0.121	-0.144	-0.094	0.123	0.05	0.014	0.075
CYB561A3 isoform 2 (UniProt Q8NBI2)	-0.026	-0.073	0.011	0.263	0	-0.05	-0.073	0.021	-0.103	-0.126	-0.014	0.021	-0.139	-0.066	0.041	0.023	0.088	-0.019	–	-0.06
DNAH10 (UniProt Q8IVF4)	0.574 (active)	-0.187	-0.046	0.052	0.124	0.135	-0.055	0.077	-0.136	-0.146	-0.082	-0.003	–	–	-0.042	–	0.007	–	-0.003	-0.04
DDX27 (UniProt Q96GQ7)	0.091	0.278	0.071	0.061	-0.039	-0.037	0.37	-0.145	0.073	-0.12	0.071	0.135	0.004	0.246	0.415	–	-0.138	–	-0.064	0.044
